Compounds without any hit were thinned out: in the full panel of roughly 83,000, 20% have a hit.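 Single-concentration screen, 48 h exposure, 96-well plates. Endpoint: percent growth. Below 10 = active.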 Values without a mark were called inactive. Activity calls are given as the source filed them.

Some test systems named below: SR leukemia; RPMI-8226 leukemia; OVCAR-8 ovarian; OVCAR-5 ovarian; OVCAR-4 ovarian; SK-OV-3 ovarian; IGROV1 ovarian; OVCAR-3 ovarian; HS 578T breast; NCI/ADR-RES ovarian.
Assay in all cases: NCI-60 one-dose screen, 48 h (100 = growth as untreated, 0 = no growth, -100 = all killed)
Holding throughout (details): 10 µM unless noted

In the case of `COc1ccc(C2C(C#N)=C(N)Oc3c2ccc2ccccc32)cc1` (stereo not given), the growth is 37.4% with SR leukemia; 44.3% with RPMI-8226 leukemia; 56.5% with OVCAR-8 ovarian; 73.3% in the assay on OVCAR-5 ovarian; 62.3% in the assay on OVCAR-4 ovarian; 57.8% with SK-OV-3 ovarian. Also, the growth was 41% with IGROV1 ovarian, 15.4% with OVCAR-3 ovarian, 47.1% with HS 578T breast and 5.02% (active) with NCI/ADR-RES ovarian.
Consider `COC(=O)[C@]12CC[C@@H](C)[C@H](C)[C@@H]1C1=CC[C@@H]3[C@@]4(C)C(C=O)=C[C@@](C)(COC(=O)c5ccco5)[C@@H]4[C@H](O)C[C@@]3(C)[C@]1(C)CC2`, for which the growth with SR leukemia was 0.404% (active); in the assay with RPMI-8226 leukemia, -26.8% (active); with OVCAR-8 ovarian, -3.22% (active); in the assay with OVCAR-5 ovarian, -20.9% (active); in the assay with OVCAR-4 ovarian, -0.264% (active); in the assay with SK-OV-3 ovarian, 18.7%. Further, the growth with IGROV1 ovarian is 5.24% (active); in the assay on OVCAR-3 ovarian, -75.5% (active); with HS 578T breast it was -9.48% (active); in the assay on NCI/ADR-RES ovarian, 0.299% (active).
As for `C=C[C@@H]1C[C@@H]2Cc3cc(F)ccc3N1O2`, the growth with SR leukemia is 32%; in the assay with RPMI-8226 leukemia it was 94.1%; in the assay with OVCAR-8 ovarian, 114%; in the assay on OVCAR-5 ovarian, 97%; in the assay with OVCAR-4 ovarian, 104%; in the assay on SK-OV-3 ovarian, 113%. In addition, the growth in the assay on IGROV1 ovarian was 122%; in the assay with OVCAR-3 ovarian it was 113%; with HS 578T breast it was 106%; with NCI/ADR-RES ovarian, 102%.
Take `O=C(O)Cc1cccc(=O)c(O)c1C(=O)O`: the growth with SR leukemia is 103%; in the assay on RPMI-8226 leukemia, 88.8%; in the assay with OVCAR-8 ovarian it was 105%; in the assay with OVCAR-5 ovarian it was 96.4%; with OVCAR-4 ovarian, 117%; in the assay with SK-OV-3 ovarian, 107%. The growth with IGROV1 ovarian was 110%; in the assay on OVCAR-3 ovarian, 114%; in the assay with HS 578T breast, 112%; in the assay on NCI/ADR-RES ovarian, 117%.
Take `C=C(C)[C@@H]1C[C@@H]2Cc3cc(Cl)ccc3N1O2`: the growth with SR leukemia is 90.5%; in the assay with RPMI-8226 leukemia, 83.2%; in the assay on OVCAR-8 ovarian, 108%; with OVCAR-5 ovarian, 83.5%; with OVCAR-4 ovarian it was 89.4%; with SK-OV-3 ovarian, 108%. Also, the growth in the assay on IGROV1 ovarian was 120%; in the assay with OVCAR-3 ovarian it was 116%; with HS 578T breast, 95.9%; in the assay with NCI/ADR-RES ovarian, 100%.
On to `COc1ccc2[nH]c(C(=O)OCc3ccc4c(Cl)cc(Cl)c(O)c4n3)cc2c1`, for which the growth in the assay with SR leukemia was -12.5% (active); with RPMI-8226 leukemia, -34.6% (active); in the assay on OVCAR-8 ovarian, -31.2% (active); with OVCAR-5 ovarian, -71.8% (active); in the assay with OVCAR-4 ovarian it was -57.5% (active); with SK-OV-3 ovarian it was 68.8%. In addition, the growth in the assay on IGROV1 ovarian was -92.4% (active); in the assay on OVCAR-3 ovarian it was -90% (active); in the assay on HS 578T breast, -16.1% (active); in the assay on NCI/ADR-RES ovarian it was -58.9% (active).
As to `N#Cc1c(Nc2ccccc2)nc2n(c1=O)-c1ccccc1Sc1ccccc1-2`, the growth in the assay with SR leukemia is 59.6%; in the assay with RPMI-8226 leukemia it was 66.7%; in the assay with OVCAR-8 ovarian, 74.9%; in the assay on OVCAR-5 ovarian, 110%; in the assay with OVCAR-4 ovarian, 58.4%; with SK-OV-3 ovarian, 94.8%. The growth in the assay with IGROV1 ovarian was 64.1%; with OVCAR-3 ovarian, 69.4%; with HS 578T breast, 97.9%; in the assay on NCI/ADR-RES ovarian, 85.5%.
Take `Cc1cc(N/N=C/c2nc(-c3ccc(Br)cc3)oc2C)c2cc(Br)ccc2n1`: the growth in the assay with SR leukemia was 2.16% (active); in the assay with RPMI-8226 leukemia, -9.38% (active); in the assay on OVCAR-8 ovarian, 12%; in the assay with OVCAR-5 ovarian, 95.6%; in the assay with OVCAR-4 ovarian it was -83.5% (active); in the assay with SK-OV-3 ovarian, 105%. The growth is 78.8% in the assay on IGROV1 ovarian, -13.4% (active) with OVCAR-3 ovarian, 85.5% with HS 578T breast and 35% in the assay with NCI/ADR-RES ovarian.
Regarding `S=c1[nH]nc(-c2cc3ccc2CCc2ccc(cc2)CC3)n1-c1ccccc1`, the growth in the assay on SR leukemia is 96.6%; in the assay with RPMI-8226 leukemia, 94.5%; in the assay with OVCAR-8 ovarian it was 102%; in the assay on OVCAR-5 ovarian, 103%; with OVCAR-4 ovarian it was 83.1%; in the assay on SK-OV-3 ovarian, 111%. The growth was 100% in the assay on IGROV1 ovarian, 104% with OVCAR-3 ovarian, 116% with HS 578T breast and 99.8% in the assay with NCI/ADR-RES ovarian.
`N#Cc1c(-c2ccccc2)cc(-c2ccccc2)n(CC(=O)NO)c1=O`: the growth with SR leukemia is 2.74% (active); in the assay on RPMI-8226 leukemia it was 23.2%; with OVCAR-8 ovarian, 67.7%; in the assay with OVCAR-5 ovarian, 69.3%; with OVCAR-4 ovarian, 50.6%; in the assay with SK-OV-3 ovarian it was 107%. In addition, the growth in the assay on IGROV1 ovarian is -61.4% (active); in the assay on OVCAR-3 ovarian, 30%; in the assay with HS 578T breast, 39.4%; in the assay on NCI/ADR-RES ovarian, 11.5%.
Consider `COc1cc(NC(N)=NCCC(C)(C)Oc2ccc(C(F)(F)F)cc2)ncc1C#N`, for which the growth in the assay on SR leukemia was -54.9% (active); with RPMI-8226 leukemia, -49.6% (active); in the assay with OVCAR-8 ovarian, -76.6% (active); in the assay on OVCAR-5 ovarian it was 28.9%; in the assay on OVCAR-4 ovarian, 12%; in the assay with SK-OV-3 ovarian, 48.8%. Further, the growth in the assay on IGROV1 ovarian is -38.9% (active); in the assay with OVCAR-3 ovarian, -75% (active); with HS 578T breast, 38.1%; in the assay on NCI/ADR-RES ovarian, 0.0363% (active).
Turning to `CC(C)(C)n1cc(-c2ccnc(NCCNS(=O)(=O)c3ccc(Cl)cc3)c2)c(-c2cccc(O)c2)n1`, the growth was 24.9% in the assay on SR leukemia; 23.8% in the assay with RPMI-8226 leukemia; 65.1% with OVCAR-8 ovarian; 80.9% in the assay on OVCAR-5 ovarian; 53.5% with OVCAR-4 ovarian; 90.4% in the assay on SK-OV-3 ovarian. Also, the growth in the assay on IGROV1 ovarian was 79.1%; in the assay with OVCAR-3 ovarian it was 72.5%; in the assay on HS 578T breast, 66%; with NCI/ADR-RES ovarian, 68.2%.
In the case of `COc1cc(/C=C/C(=O)c2c(C)nc3ccccc3c2C)ccc1OCCCCOc1cc2c(cc1OC)C(=O)N1CCC[C@H]1C=N2`, the growth was -25.1% (active) with SR leukemia; -61.2% (active) in the assay with RPMI-8226 leukemia; -7.99% (active) in the assay on OVCAR-8 ovarian; -59.6% (active) with OVCAR-5 ovarian; -20.1% (active) in the assay on OVCAR-4 ovarian; -50.1% (active) in the assay with SK-OV-3 ovarian. Further, the growth in the assay with IGROV1 ovarian was -100% (active); with OVCAR-3 ovarian it was -57.1% (active); in the assay on HS 578T breast, 39%; in the assay on NCI/ADR-RES ovarian, 43.9%.

Values taken from PubChem BioAssay (NCI).
